According to PubChem BioAssay AID1159580 (chemical genetic matrix, 2015):
Among all 5,500 compounds or so, about 2,000 (36%) were called active. Not shown: some 18% with an inconclusive outcome. Cut-off read from the data, not from the text of the source: active = normalized growth mostly below about 0.91 (no sharp cut-off); inconclusive = no clear call, values can overlap the other calls; inactive = mostly above about 0.92. Some of the results follow.

Test: chemical genetic growth profiling, strain panel (AID 1159580);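 note: tested at 20 µM; growth read once vehicle control cultures reached saturation at 30 °C; 1 = growth at the plate median or of vehicle wells; lower values mean less growth of the strain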
Conditions: growth OD

Measured: normalized growth

CC(C)=CCC[C@](C)(O)C1CC=C(C)CC1 (some centres not stated)
inactive: S. cerevisiae deletion strains, locus YJR043C, strain POL32, hits give low values 1.01 | S. cerevisiae deletion strains, locus YJR066W, strain TOR1, hits give low values 0.953 | S. cerevisiae deletion strains, locus YKL009W, strain mrt4, hits give low values 0.962 | S. cerevisiae deletion strains, locus YKL068W, hits give low values 1.01 | S. cerevisiae deletion strains, locus YKL085W, strain MDH1 (second series), hits give low values 0.991 | S. cerevisiae deletion strains, locus YKL085W, strain MDH1, hits give low values 0.991 | S. cerevisiae deletion strains, locus YKL160W, strain elf1, hits give low values 1 | S. cerevisiae deletion strains, locus YKR001C, strain vps1, hits give low values 0.902 | S. cerevisiae deletion strains, locus YKR026C, strain gcn3, hits give low values 0.976 | S. cerevisiae deletion strains, locus YKR091W, strain srl3, hits give low values 0.98 | S. cerevisiae deletion strains, locus YLL001W, strain dnm1, hits give low values 0.992 | S. cerevisiae deletion strains, locus YLL026W, hits give low values 0.992 | S. cerevisiae deletion strains, locus YLL041C, strain sdh2, hits give low values 0.997 | S. cerevisiae deletion strains, locus YLR027C, strain aat2, hits give low values 0.969 | S. cerevisiae deletion strains, locus YLR039C, strain RIC1, hits give low values 0.964 | S. cerevisiae deletion strains, locus YLR058C, strain SHM2, hits give low values 1.03 | S. cerevisiae deletion strains, locus YLR102C, strain apc9, hits give low values 0.986 | S. cerevisiae deletion strains, locus YLR113W, strain HOG1, hits give low values 1.02 | S. cerevisiae deletion strains, locus YLR221C, strain rsa3, hits give low values 0.982 | S. cerevisiae deletion strains, locus YLR258W, strain gsy2, hits give low values 0.978 | S. cerevisiae deletion strains, locus YLR262C, strain YPT6 (second series), hits give low values 0.998 | S. cerevisiae deletion strains, locus YLR262C, strain YPT6, hits give low values 0.966 | S. cerevisiae deletion strains, locus YLR268W, strain sec22, hits give low values 0.991 | S. cerevisiae deletion strains, locus YLR320W, strain mms22, hits give low values 0.984 | S. cerevisiae deletion strains, locus YLR330W, strain CHS5, hits give low values 1.02 | S. cerevisiae deletion strains, locus YLR342W, strain FKS1 (second series), hits give low values 0.995 | S. cerevisiae deletion strains, locus YLR342W, strain FKS1, hits give low values 0.98 | S. cerevisiae deletion strains, locus YLR357W, strain rsc2, hits give low values 0.944 | S. cerevisiae deletion strains, locus YLR370C, strain arc18, hits give low values 0.96 | S. cerevisiae deletion strains, locus YLR371W, strain rom2, hits give low values 1 | S. cerevisiae deletion strains, locus YLR384C, strain iki3, hits give low values 0.971 | S. cerevisiae deletion strains, locus YLR418C, strain cdc73, hits give low values 0.982 | S. cerevisiae deletion strains, locus YML016C, strain PPZ1, hits give low values 1.01 | S. cerevisiae deletion strains, locus YML032C, strain rad52, hits give low values 0.992 | S. cerevisiae deletion strains, locus YML120C, strain ndi1, hits give low values 0.988 | S. cerevisiae deletion strains, locus YML124C, strain tub3, hits give low values 1 | S. cerevisiae deletion strains, locus YMR058W, strain fet3, hits give low values 0.97 | S. cerevisiae deletion strains, locus YMR078C, strain ctf18, hits give low values 0.976 | S. cerevisiae deletion strains, locus YMR125W, strain sto1, hits give low values 0.967 | S. cerevisiae deletion strains, locus YMR129W, hits give low values 0.992 | S. cerevisiae deletion strains, locus YMR205C, strain PFK2, hits give low values 0.983 | S. cerevisiae deletion strains, locus YMR223W, strain ubp8, hits give low values 0.991 | S. cerevisiae deletion strains, locus YMR231W, strain pep5, hits give low values 0.965 | S. cerevisiae deletion strains, locus YMR307W, strain GAS1, hits give low values 1.13 | S. cerevisiae deletion strains, locus YNL067W, strain RPL9B, hits give low values 1.01 | S. cerevisiae deletion strains, locus YNL071W, strain lat1, hits give low values 0.98 | S. cerevisiae deletion strains, locus YNL153C, strain GIM3, hits give low values 1.01 | S. cerevisiae deletion strains, locus YNL183C, strain NPR1, hits give low values 0.954 | S. cerevisiae deletion strains, locus YNL209W, strain ssb2, hits give low values 0.98 | S. cerevisiae deletion strains, locus YNL233W, strain BNI4, hits give low values 1.04 | S. cerevisiae deletion strains, locus YNL248C, strain rpa49, hits give low values 0.978 | S. cerevisiae deletion strains, locus YNL250W, strain rad50, hits give low values 1 | S. cerevisiae deletion strains, locus YNL271C, strain bni1, hits give low values 0.988 | S. cerevisiae deletion strains, locus YNL298W, strain CLA4, hits give low values 1.01 | S. cerevisiae deletion strains, locus YNL307C, strain MCK1, hits give low values 0.983 | S. cerevisiae deletion strains, locus YNL322C, strain KRE1 (second series), hits give low values 0.982 | S. cerevisiae deletion strains, locus YNR049C, strain mso1, hits give low values 0.979 | S. cerevisiae deletion strains, locus YNR052C, strain pop2, hits give low values 0.994 | S. cerevisiae deletion strains, locus YOL012C, strain htz1 1.39 | S. cerevisiae deletion strains, locus YOL147C, strain pex11, hits give low values 0.981 | S. cerevisiae deletion strains, locus YOR001W, strain rrp6, hits give low values 0.975 | S. cerevisiae deletion strains, locus YOR061W, strain CKA2, hits give low values 1.03 | S. cerevisiae deletion strains, locus YOR069W, strain VPS5, hits give low values 1.02 | S. cerevisiae deletion strains, locus YOR070C, strain gyp1, hits give low values 1.02 | S. cerevisiae deletion strains, locus YOR080W, strain dia2, hits give low values 0.979 | S. cerevisiae deletion strains, locus YOR083W, strain WHI5, hits give low values 0.987 | S. cerevisiae deletion strains, locus YOR106W, strain vam3, hits give low values 0.947 | S. cerevisiae deletion strains, locus YOR136W, strain idh2, hits give low values 0.992 | S. cerevisiae deletion strains, locus YOR144C, strain elg1, hits give low values 0.989 | S. cerevisiae deletion strains, locus YOR184W, strain ser1, hits give low values 0.994 | S. cerevisiae deletion strains, locus YOR231W, strain MKK1, hits give low values 0.993 | S. cerevisiae deletion strains, locus YOR265W, strain rbl2, hits give low values 0.98 | S. cerevisiae deletion strains, locus YOR270C, strain vph1, hits give low values 0.932 | S. cerevisiae deletion strains, locus YOR290C, strain snf2, hits give low values 0.969 | S. cerevisiae deletion strains, locus YOR316C, strain cot1, hits give low values 0.986 | S. cerevisiae deletion strains, locus YPL051W, strain arl3, hits give low values 0.981 | S. cerevisiae deletion strains, locus YPL055C, strain LGE1, hits give low values 1.04 | S. cerevisiae deletion strains, locus YPL078C, strain atp4, hits give low values 0.988 | S. cerevisiae deletion strains, locus YPL106C, strain sse1, hits give low values 0.981 | S. cerevisiae deletion strains, locus YPL240C, strain hsp82, hits give low values 0.977 | S. cerevisiae deletion strains, locus YPL256C, strain CLN2, hits give low values 0.99 | S. cerevisiae deletion strains, locus YPR119W, strain clb2, hits give low values 1.01 | S. cerevisiae deletion strains, locus YPR141C, strain kar3, hits give low values 1 | S. cerevisiae deletion strains, locus YPR163C, strain tif3, hits give low values 0.973 | S. cerevisiae deletion strains, locus YPR167C, strain met16, hits give low values 1.02 | S. cerevisiae deletion strains, strain wtn01, hits give low values 0.974 | S. cerevisiae strains, strain wild type, hits give low values 1.02
